Compounds with a hit are over-represented: about 3.8% of the library has one in this group of screens.
PLK1 PBD block: blocks phosphopeptide binding to human PLK1 polo-box domain; Plk1 PBD binding of FITC phosphopeptide, fluorescence polarization; actives 2.8% (n = 360,000); P53350; Potency, µM, inactives show max response, negative = inhibition, actives largely listed as inhibitors; AID 720504; further: potency means the concentration at half of the fitted maximal effect; series mostly up to about 57 µM; on the % scale 0 is the no-effect control and ±100 the full control effect; nearly all actives have a fitted effect of over 65% in size
Target sequence (P53350 whole entry, looked up, the tested form may be a part): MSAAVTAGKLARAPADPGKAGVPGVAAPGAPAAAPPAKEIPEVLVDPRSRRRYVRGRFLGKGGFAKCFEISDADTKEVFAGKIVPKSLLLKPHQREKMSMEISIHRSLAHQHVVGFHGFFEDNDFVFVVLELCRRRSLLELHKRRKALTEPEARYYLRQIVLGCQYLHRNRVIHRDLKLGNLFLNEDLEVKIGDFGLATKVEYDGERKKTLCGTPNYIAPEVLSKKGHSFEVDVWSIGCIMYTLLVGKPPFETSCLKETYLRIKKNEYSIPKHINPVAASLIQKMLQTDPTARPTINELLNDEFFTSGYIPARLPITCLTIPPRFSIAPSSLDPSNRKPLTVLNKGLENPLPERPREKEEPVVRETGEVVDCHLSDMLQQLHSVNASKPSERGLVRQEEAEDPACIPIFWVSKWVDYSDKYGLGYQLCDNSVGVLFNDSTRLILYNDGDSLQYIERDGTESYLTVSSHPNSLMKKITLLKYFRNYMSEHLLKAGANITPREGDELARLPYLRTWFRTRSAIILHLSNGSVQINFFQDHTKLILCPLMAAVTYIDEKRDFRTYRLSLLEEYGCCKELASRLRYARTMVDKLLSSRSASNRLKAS
hERG WT inh: blocks the wildtype human KCNH2 potassium channel. U2OS, BacMam KCNH2, thallium flux FluxOr; stronger effect = lower value. activity change, % at 1.84 µM. actives 0.37% (n = 340,000);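 active means maximum activity change below -70%; inconclusive means maximum activity change between -70% and -50%; inactive means maximum activity change above -50%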; further: on the % scale 0 is the no-effect control and ±100 the full control effect
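U2OS cells transduced with wild-type KCNH2 virus are loaded with FluxOr dye for 45 min, and thallium flux is measured in kinetic reads before and after stimulation buffer. Rate constants are normalized to DMSO controls.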
VDR inhibitor: inhibitors of human vitamin D receptor; VDR-SRC2-3 peptide fluorescence polarization, 2 h; Potency, µM, inactives show max response, negative = inhibition, most hits filed as inhibitors; actives 0.93% (n = 400,000); AID 504847; further: potency means the concentration at half of the fitted maximal effect; on the % scale 0 is the no-effect control and ±100 the full control effect
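The screen uses fluorescence polarization to detect compounds that interfere with recruitment of the SRC2-3 coactivator peptide to VDR; plates are read after 2 h at room temperature.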
CBFb-RUNX1 inh: inhibitors of human CBF-beta and RUNX1 interaction; 230,000 tested, under 10 active; AlphaScreen CBFb-His/RUNX1-biotin binding, biochemical; Potency, µM (series often up to 59.8 µM), for the others: at the top dose activity, negative = inhibition, actives largely listed as inhibitors; Q01196+Q13951; further: % of control where 0% means no effect
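Proteins preincubated together for 20 min at RT before compound addition; 15 min later, nickel and streptavidin beads were added and left 90 min prior to AlphaScreen measurement.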
KCNH2 3.1 inh: inhibitors of human KCNH2 3.1 potassium channel isoform | U2OS KCNH2 3.1, thallium flux FluxOr; stronger effect = lower value | activity change, % (tested at about 1.8 µM) | actives 0.95% (n = 340,000);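 active means maximum activity change below -70%; inconclusive means maximum activity change from -70% to -50%; inactive means maximum activity change above -50%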;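 further: thallium influx rate constant from kinetic fluorescence after stimulation buffer; on the % scale 0 is the no-effect control and ±100 the full control effect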
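U2OS cells transduced with KCNH2 3.1 mutant virus (1.77 x 10^8 /mL, 4 h), plated overnight at 37 C, loaded 45 min with FluxOr dye plus Red40 quencher. Thallium flux rate constant from kinetic reads after stimulation buffer, normalised to controls.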
MBNL1 CUG block: inhibitors of human MBNL1 binding to CUG repeat RNA | actives 0.036% (n = 280,000) | AID 2675 | Q9NR56 | Potency, µM (highest dose often 57.5 µM), without a hit: top-dose activity change, negative = inhibition, actives largely listed as inhibitors | TR-FRET MBNL1-His/biotin-(CUG)12 binding, 665/545 ratio; active means well fitted inhibition curve with a large enough effect in the signal ratio, with a control signal flat, not every such curve was filed as active; inconclusive means small, poorly fitted or top-dose-only effect, or effect the other way, or a change in a side signal; inactive means no such curve, though single readings can be large or run the other way; the % refers to the signal ratio; further: potency means the concentration at half of the fitted maximal effect; on the % scale 0 is the no-effect control and ±100 the full control effect
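Ratiometric TR-FRET (665 over 545 nm, excitation 340 nm) tracks disruption of MBNL1-His/biotin-(CUG)12 complex after 60 min at room temperature, with compounds at 92 nM to 58 uM final.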
* hit, by the source's call; ? = inconclusive; . = no result shown. Unless noted, the call rests on the fitted dose curve; in most records, active means well fitted curve in the direction sought with a large enough effect; inconclusive means small, poorly fitted or top-dose-only effect, or another doubt; inactive means no such curve, though single readings can be large; an effect the other way counts as inactive or inconclusive.

SMILES	PLK1 PBD block	hERG WT inh	VDR inhibitor	CBFb-RUNX1 inh	KCNH2 3.1 inh	MBNL1 CUG block
Cc1cc(O)c(C(C)C)cc1N=Cc1ccccc1O	10%	14	40µM*	-3%	-47	4%
Cc1ccc(C)c(-c2ccc(C(=O)O)o2)c1	.	.	126µM*	?	.	.
COc1cc(/C=C(\C#N)c2nc3ccccc3c(=O)[nH]2)cc(OC)c1OC	.	.	-1%	.	.	.
CSc1ccc(CN2CCCC(CNC(=O)c3ccc(F)cc3)C2)cc1 (centres undefined)	-4%	0	-5%	2%	-78*	-11%
COc1ccc(-c2ccc(OC)cc2)cc1	2%	-5	-2%	.	19	-18%
Cc1ncc(CO)c(/C=N/N=C/c2ccccc2O)c1O	-2%	-29	-10%	3%	12	?
COc1cc2c(cc1NC(=O)COc1ccc(Cl)cc1Br)oc1ccccc12	.	.	-8%	.	.	.
Cc1cc(N2C(=O)C(O)=C(C(=O)c3ccco3)C2c2cccc(O)c2)no1 (centres undefined)	?	-3	8%	.	9	?
COc1ccc(-c2c3c([nH]c(=S)c2C#N)CCC3)cc1	7.5µM*	-29	?	-4%	-6	8%
CN(c1ccc(OCC(=O)N2CCCC2)cc1)S(=O)(=O)c1ccc(Cl)cc1	-18%	-133*	-10%	.	11	.
CC(C)CNS(=O)(=O)c1ccc(CCC(=O)N2CCN(Cc3ccccc3)CC2)cc1	-4%	12	-4%	1%	-19	-2%
COc1ccc(-c2cc(C(=O)Nc3c(Cl)cccc3Cl)no2)cc1OC	.	.	-13%	.	.	.
COc1ccc2nc3c(cc2c1)Cn1c-3nc2ccccc2c1=O	.	.	?	-5%	.	.
CC(/C=C1\N=C(SCc2ccccc2Cl)SC1=O)=C\c1ccccc1	27µM*	-3	-10%	-4%	1	3%
Cc1cccc(CNc2ccnc(-c3cccc(C#N)c3)n2)c1	.	.	-19%	.	.	.
NCCCCCN	.	.	14%	21%	.	.
NS(=O)(=O)c1cccc(NC(=O)CCSc2ccc(Cl)cc2)c1	12µM*	1	?	3%	9	.
Cc1ccc(Cn2c(C(C)Nc3nc(-c4ccc(Cl)c([N+](=O)[O-])c4)cs3)nc3cc(C(F)(F)F)ccc32)cc1 (centres undefined)	-29%	-6	-11%	.	-11	.
CCOc1ccc(-c2cc(C(=O)NCc3ccccc3)c3c(-c4ccc(CC)cc4)[nH]nc3n2)cc1	.	.	0%	.	.	.
O=C(O)[C@H](Cc1ccccc1)NC(=O)C(c1ccccc1)(c1ccccc1)c1ccccc1	27µM*	3	-26%	-4%	-6	2%
CCOCCCNC(=O)c1ccc(NC(=O)N2CCCCc3ccccc32)cc1	.	.	0%	.	.	.
Cc1cc(/C=C(\C#N)c2nc3ccccc3[nH]2)c(C)n1C	-9%	-5	-23%	?	16	77%
CC(=O)c1ccc(OCCCC(=O)n2nnc3ccccc32)cc1	21µM*	1	?	-1%	23	21%
O=C(Nc1cccc(-c2cccc(F)c2)c1)C1CCN(CC2CCOC2)CC1 (centres undefined)	-10%	-44	-15%	.	-79*	6%
O=C(NC(=S)N1CCN(c2ccc([N+](=O)[O-])cc2Cl)CC1)c1ccco1	-9%	-29	-8%	-2%	-73*	?
SMILES	PLK1 PBD block	hERG WT inh	VDR inhibitor	CBFb-RUNX1 inh	KCNH2 3.1 inh	MBNL1 CUG block
O=C(C1CCCN(c2ncnc3c2nc2n3CCCCC2)C1)N1CCN(c2ccc(F)cc2)CC1 (centres undefined)	27µM*	-44	-9%	.	6	4%
CCOC(=O)c1sc(NC(=O)c2cc(CC)on2)c(C(=O)OCC)c1C	.	.	-11%	.	.	.
CCOC(=O)c1nn(-c2ccc(OC)cc2)c(=O)c2c(N)scc12	?	-1	18µM*	-8%	6	35%
COC(=O)c1cc(NC(=O)c2ccc3c(c2)N(Cc2cccc(Cl)c2)C(=O)c2ccccc2S3=O)cc(C(=O)OC)c1 (centres undefined)	.	.	1%	.	.	.
Nc1nc(CN2CCC(Cc3ccccc3)CC2)nc(Nc2ccccc2)n1	-1%	-90*	-7%	-7%	-87*	-1%
Cc1ccccc1OCc1nnc(SCc2cc(=O)c3cccc(F)c3[nH]2)n1C	.	.	13%	.	.	.
CCCCSc1ncc(C(=O)OCC)c(N)n1	9.5µM*	2	-25%	0%	5	-1%
Cc1[nH]n(C(N)=S)c(=O)c1N=Nc1ccccc1C(F)(F)F	24µM*	-3	-8%	.	-5	?
Cc1cc(C)cc(OCC(=O)Nc2nonc2-c2ccc(Br)cc2)c1	.	.	14%	.	.	.
CCCCN1C(=O)C2ON(c3ccccc3C)C(c3ccco3)C2C1=O (centres undefined)	-9%	-8	-5%	8%	-11	-5%
CCOc1ccc(CCNC(=O)Cn2nnc(-c3ccc(C(F)(F)F)cc3)n2)cc1OCC	.	.	4%	.	.	.
Nc1nonc1-n1nnc(C(=O)N/N=C/c2cccc(F)c2)c1CN1CCCC1	-10%	-10	-11%	.	-20	.
CCCCc1nc2cc(C(=O)N3CCCCC3C(=O)OC)ccc2o1 (centres undefined)	27µM*	-14	?	.	8	1%
CC1CN(CC(O)COC(c2ccc(Cl)cc2)c2ccc(Cl)cc2)CC(C)O1 (centres undefined)	0%	?	8%	-1%	-76*	-25%
COc1ccc(CC(=O)NCC2CCCN(Cc3cccc(C(F)(F)F)c3)C2)cc1 (centres undefined)	27µM*	-7	?	.	0	-7%
COC(=O)c1sc(N2C(=O)C(O)=C(C(=O)c3ccc(C)o3)C2c2ccco2)nc1C (centres undefined)	30µM*	3	-12%	.	.	-8%
CC(=O)c1ccc(N2CCN(S(=O)(=O)c3ccc4c(c3)NC(=O)CC(=O)N4)CC2)cc1	27µM*	-3	?	.	1	18%
COc1cc(/C=C2\CCCc3c2nc2ccccc2c3C(=O)O)cc(OC)c1O	27µM*	-5	-24%	10%	-1	8%
Cc1ccccc1C(=O)Nc1ccc2nc3n(c(=O)c2c1)CCCC3	-3%	-1	10%	.	-15	4%
CCOc1ccc(-c2nn(-c3ccccc3)cc2/C=C2\SC(=S)N(Cc3ccco3)C2=O)cc1	-18%	-3	-8%	-1%	8	-12%
CCCc1cc(C(=O)Nc2sc3c(c2C#N)CCC3)no1	19µM*	0	71µM*	9%	-2	3%
Cc1cccc(C(=O)Nc2ccc(C(=O)N/N=C/c3ccco3)cc2)c1	21µM*	3	-25%	.	-20	.
Cc1cccc(NC(=O)CSc2nc3ccccc3nc2N2CCCCC2)c1C	.	.	-8%	.	.	.
O=C(Cc1c(O)c2ccccc2oc1=O)c1ccc(C(F)(F)F)cc1	-18%	-4	-28%	.	-4	-14%
S=C(NCc1ccco1)NCc1ccco1	6µM*	13	?	.	14	.
CCC1(C)OC(=O)N(CCCn2ccnc2C)C1(C)O (centres undefined)	-8%	-2	-2%	4%	4	-1%
